Data on seven compounds can be found in PubChem BioAssay (EPA / NIEHS).

Common to all, as to details: mRNA level, 48 h; actives raise or lower the signal
Read-out in test [1]: growth arrest and DNA damage 45 (GADD45G), GADD45G (gene 10912)
Briefly: LTEA_HepaRG_GADD45G: Life Technologies and Expression Analysis (LTEA) Assay for growth arrest and DNA damage 45 (GADD45G) using HepaRG (AID 2283499). A digest of the protocol: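 GADD45G transcript level by qRT-PCR (housekeeping-normalized: ACTB, GAPDH, POLR2A) after 48 h chemical treatment of a single HepaRG lot in serum-free induction medium; eight-point half-log series up to 100 uM in 0.5% DMSO, duplicates, up- or down-regulation scored.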

Read-out in test [2]: Glutamate-cysteine ligase regulatory (GCLM), GCLM (gene 2730)
Nature of the test: LTEA_HepaRG_GCLM: Life Technologies and Expression Analysis (LTEA) Assay for Glutamate-cysteine ligase regulatory (GCLM) using HepaRG (AID 2283500). The gist of the method:
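In this multiplexed HepaRG gene-expression assay, GCLM mRNA change after 48 h treatment (8 concentrations, max 100 uM) was scored against DMSO by bidirectional curve fitting.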

Read-out in test [3]: Glutathione S-transferase M3 (GSTM3), GSTM3 (gene 2947)
Nature of the test: LTEA_HepaRG_GSTM3: Life Technologies and Expression Analysis (LTEA) Assay for Glutathione S-transferase M3 (GSTM3) using HepaRG (AID 2283501). The gist of the method:
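GSTM3 transcript levels came from Fluidigm TaqMan qRT-PCR normalized to three housekeeping genes, fitted in both directions against DMSO. HepaRG cultures received chemicals for 48 h in serum-free induction medium (0.5% DMSO), 8 half-log concentrations up to 100 uM, duplicate.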

Read-out in test [4]: Hypoxia-inducible factor 1-alpha (Homo sapiens) (UniProt Q16665)
Briefly: LTEA_HepaRG_HIF1A: Life Technologies and Expression Analysis (LTEA) Assay for Hypoxia-inducible factor 1 (HIF1A) Trancription factor using HepaRG (AID 2283503). A digest of the protocol:
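Gain- or loss-of-signal HIF1A mRNA changes are fitted against a DMSO baseline. HepaRG cultures receive eight concentrations, highest 100 uM, for 48 h in serum-free induction medium with 0.5% DMSO.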

Read-out in the next test: HGF (gene 3082)
Briefly: LTEA_HepaRG_HGF: Life Technologies and Expression Analysis (LTEA) Assay for Hepatocyte Growth Facto (HGF) using HepaRG (AID 2283505). A digest of the protocol:
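HGF transcript was quantified by TaqMan qRT-PCR against three housekeeping genes after 48 h treatment of HepaRG cells. Exposure ran in duplicate over eight half-log steps topping at 100 uM in 0.5% DMSO vehicle.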

Read-out in test [5]: Insulin Like Growth Factor 1 (IGF1), IGF1 (gene 3479)
Nature of the test: LTEA_HepaRG_IGF1: Life Technologies and Expression Analysis (LTEA) Assay for Insulin Like Growth Factor 1 (IGF1) using HepaRG (AID 2283506). The gist of the method:
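Endpoint: IGF1 mRNA change by qRT-PCR, housekeeping-normalized, fitted bidirectionally relative to 0.5% DMSO vehicle. Human HepaRG cells were treated 48 h in serum-free induction medium, eight half-log concentrations topping at 100 uM.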

Read-out in test [6]: Intercellular Adhesion Molecule 1 (ICAM1), ICAM1 (gene 3383)
Briefly: LTEA_HepaRG_ICAM1: Life Technologies and Expression Analysis (LTEA) Assay for Intercellular Adhesion Molecule 1 (ICAM1) using HepaRG (AID 2283507). The gist of the method: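 ICAM1 transcript levels measured by qRT-PCR, normalized to three housekeeping genes (ACTB, GAPDH, POLR2A), after 48 h chemical exposure of HepaRG cells. Duplicate eight-point half-log series from 100 uM in 0.5% DMSO; gain or loss fitted against vehicle.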

Read-out in test [7]: Insulin-like growth factor-binding protein 1 (IGFBP1), IGFBP1 (gene 3484)
Nature of the test: LTEA_HepaRG_IGFBP1: Life Technologies and Expression Analysis (LTEA) Assay for Insulin-like growth factor-binding protein 1 (IGFBP1) using HepaRG (AID 2283508). The gist of the method: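 Read-out is qRT-PCR transcript level normalized to three housekeeping genes, fitted in both directions against 0.5% DMSO. Differentiated HepaRG cells received eight half-log concentrations (top 100 uM) in duplicate for 48 h in serum-free induction medium.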

Read-out in test [8]: Interleukin 6 (IL6), IL6 (gene 3569)
Nature of the test: LTEA_HepaRG_IL6: Life Technologies and Expression Analysis (LTEA) Assay for Interleukin 6 (IL6) using HepaRG (AID 2283509). A digest of the protocol:
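Changes in IL6 mRNA, up or down relative to 0.5% DMSO controls, were derived from concentration-response curves in human HepaRG cells treated for 48 h at up to 100 uM, with ACTB, GAPDH and POLR2A as normalizers.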

Read-out in test [9]: Interleukin 6 Receptor (IL6R), IL6R (gene 3570)
Briefly: LTEA_HepaRG_IL6R: Life Technologies and Expression Analysis (LTEA) Assay for Interleukin 6 Receptor (IL6R) using HepaRG (AID 2283510). The gist of the method:
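In this HepaRG screen, test chemicals act on cells for 48 h at up to 100 uM (eight half-log points, duplicate wells). IL6R expression is quantified by qRT-PCR after normalization to ACTB, GAPDH and POLR2A, with DMSO as baseline.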

Read-out in test [10]: Potassium channel subfamily K member 1 (KCNK1), KCNK1 (gene 3775)
Nature of the test: LTEA_HepaRG_KCNK1: Life Technologies and Expression Analysis (LTEA) Assay for Potassium channel subfamily K member 1 (KCNK1) using HepaRG (AID 2283511). The gist of the method: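 Human HepaRG cultures receive test chemicals for 48 h in 0.5% DMSO, top concentration 100 uM with half-log dilutions. Induction or suppression of KCNK1 mRNA relative to DMSO is derived by bidirectional fitting of qRT-PCR data.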

Read-out in test [11]: Keratin 19 (KRT19), KRT19 (gene 3880)
Briefly: LTEA_HepaRG_KRT19: Life Technologies and Expression Analysis (LTEA) Assay for Keratin 19 (KRT19) using HepaRG (AID 2283512). The gist of the method:
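KRT19 transcript measured by TaqMan qRT-PCR, referenced to three housekeeping genes, after HepaRG cells received test chemicals for 48 h. Eight half-log concentrations, top 100 uM, 0.5% DMSO vehicle; increases and decreases both fitted.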

Read-out in test [12]: JUN Transcription Factor, JUN (gene 3725)
Briefly: LTEA_HepaRG_JUN: Life Technologies and Expression Analysis (LTEA) Assay for JUN Transcription Factor using HepaRG (AID 2283513). The gist of the method:
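Gene-expression endpoint: JUN mRNA (qRT-PCR, normalized to three reference genes) in HepaRG cultures treated 48 h with chemicals, duplicate wells, 100 uM maximum with half-log dilutions; bidirectional fitting relative to 0.5% DMSO.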

Read-out in test [13]: Lipoprotein lipase (LPL), LPL (gene 4023)
Briefly: LTEA_HepaRG_LPL: Life Technologies and Expression Analysis (LTEA) Assay for Lipoprotein lipase (LPL) using HepaRG (AID 2283515). A digest of the protocol:
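Concentration-response testing used half-log steps from 100 uM in 0.5% DMSO on human HepaRG cells, 48 h, duplicate wells. Phenobarbital 1 mM served as induction control; LPL mRNA was normalized to ACTB, GAPDH, POLR2A.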

Read-out in test [14]: MicroRNA 122 (MIR122), gene 406906
Nature of the test: LTEA_HepaRG_MIR122: Life Technologies and Expression Analysis (LTEA) Assay for MicroRNA 122 (MIR122) using HepaRG (AID 2283516). Note: the transcript read is the microRNA miR-122. The gist of the method:
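Changes in transcript abundance, up or down relative to 0.5% DMSO vehicle, were scored after 48 h chemical treatment of HepaRG cells (maximum 100 uM). Quantification used TaqMan qRT-PCR normalized to housekeeping genes.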

Read-out in test [15]: matrix metalloproteinase-10 (MMP10), MMP10 (gene 4319)
Nature of the test: LTEA_HepaRG_MMP10: Life Technologies and Expression Analysis (LTEA) Assay for matrix metalloproteinase-10 (MMP10) using HepaRG (AID 2283517). A digest of the protocol:
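In differentiated HepaRG cultures kept in 0.5% DMSO, test chemicals act for 48 h over an eight-point range with a top dose of 100 uM. Expression is then quantified by TaqMan RT-PCR against ACTB, GAPDH and POLR2A.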

Read-out in another test: MYC, MYC (gene 4609)
Nature of the test: LTEA_HepaRG_MYC: Life Technologies and Expression Analysis (LTEA) Assay for MYC using HepaRG (AID 2283518). A digest of the protocol:
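MYC transcript changes, up or down relative to 0.5% DMSO, from TaqMan qRT-PCR normalized to three housekeeping genes. Human HepaRG cultures received chemicals for 48 h at eight half-log concentrations up to 100 uM, in duplicate.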

Read-out in test [16]: Heat shock 70 kDa protein 1 (HSPA1A), gene 3303
Nature of the test: LTEA_HepaRG_HSPA1A: Life Technologies and Expression Analysis (LTEA) Assay for Heat shock 70 kDa protein 1 (HSPA1A) using HepaRG (AID 2283502). The gist of the method:
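An oxidative-stress marker readout: HepaRG cells treated 48 h in duplicate with an eight-point series (highest 100 uM) had HSPA1A mRNA quantified by TaqMan qRT-PCR. Activity was fitted in both directions using 0.5% DMSO as baseline.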

Activity calls are given as the source filed them. Rule for the calls: active = hit-call score of the fitted dose curve at least 0.9, where 1 is the maximum; inactive = score below 0.9.

One may read the AC50 as the midpoint of the concentration-response curve, whichever way the signal moves.

Sequence of Hypoxia-inducible factor 1-alpha (Homo sapiens) (Q16665 whole entry, looked up): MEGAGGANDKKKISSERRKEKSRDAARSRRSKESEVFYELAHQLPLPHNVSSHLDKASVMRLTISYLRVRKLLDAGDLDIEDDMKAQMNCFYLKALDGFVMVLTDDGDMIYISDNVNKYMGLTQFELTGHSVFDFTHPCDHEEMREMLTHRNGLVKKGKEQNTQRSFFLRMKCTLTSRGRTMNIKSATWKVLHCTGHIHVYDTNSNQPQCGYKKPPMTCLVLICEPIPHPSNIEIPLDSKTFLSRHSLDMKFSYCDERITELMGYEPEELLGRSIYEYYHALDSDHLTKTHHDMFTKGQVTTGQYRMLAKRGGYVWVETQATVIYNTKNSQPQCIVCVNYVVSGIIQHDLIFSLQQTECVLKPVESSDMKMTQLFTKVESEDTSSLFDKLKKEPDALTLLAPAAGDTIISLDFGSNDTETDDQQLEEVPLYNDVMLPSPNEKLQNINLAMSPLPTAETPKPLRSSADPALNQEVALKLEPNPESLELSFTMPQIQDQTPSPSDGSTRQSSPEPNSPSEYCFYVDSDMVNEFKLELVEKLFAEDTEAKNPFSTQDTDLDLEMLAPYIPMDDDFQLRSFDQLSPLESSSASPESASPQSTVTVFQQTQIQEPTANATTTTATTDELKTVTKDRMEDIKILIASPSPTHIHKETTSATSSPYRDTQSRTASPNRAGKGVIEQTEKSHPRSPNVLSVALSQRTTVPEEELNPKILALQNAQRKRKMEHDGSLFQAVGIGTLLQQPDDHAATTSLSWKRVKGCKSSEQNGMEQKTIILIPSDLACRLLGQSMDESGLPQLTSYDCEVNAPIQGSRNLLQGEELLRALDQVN

`CC(C)(C)[C@@H](O)[C@@H](Cc1ccc(Cl)cc1)n1cncn1`: the result (in test [1]; in [2]; in [3]; in [4]; with HGF (gene 3082); in [5]) was inactive. The result in test [6], in [7], in [8], in test [9], in test [10] and in test [11] was inactive. For the same compound, the outcome in test [12] was “inactive”; in test [14], “inactive”; in test [15], “inactive”; with MYC, MYC (gene 4609) it was “inactive”. Moreover, the AC50 in test [13] is 16.5 µM (active).

On to `CCCOC(=O)NCCCN(C)C`, for which the outcome in [1], in test [2], in test [3], in test [16], in [4] and in test [5] was inactive. Further, the call in test [6], in test [7], in test [8], in test [9], in test [10] and in test [11] was inactive. Further, the outcome in [12] is “inactive”; in test [13] it was “inactive”; in [15] it was “inactive”; with MYC, MYC (gene 4609), “inactive”.

Consider `CSC(=O)c1cccc2nnsc12`, for which the call (in test [1]; in test [2]; in test [3]; in test [16]; in test [4]; in the test with HGF (gene 3082)) was inactive. Besides, the result in test [5], in [6], in test [7], in test [8], in test [9] and in test [10] was inactive. The outcome in test [11] is “inactive”; in [12], “inactive”; in [13] it was “inactive”; in [15] it was “inactive”; with MYC, MYC (gene 4609), “inactive”.

On to `CCCCC(CC)COC(=O)c1ccccc1C(=O)O` (stereo not drawn), for which the result (in test [1]; in [2]; in test [3]; in [16]; in test [4]; with HGF (gene 3082)) was inactive. Further, the outcome in test [6], in test [7], in test [8], in test [9], in test [10] and in test [11] was inactive. The outcome in test [12] was “inactive”; in test [13], “inactive”; in [15], “inactive”; with MYC, MYC (gene 4609) it was “inactive”. Besides, the half-maximal activity concentration (AC50) in test [5] was 50.8 µM (active).

Turning to `O=C(c1ccc(O)cc1O)c1ccc(O)cc1O`, the outcome (in test [1]; in test [2]; in test [3]; in [16]; in test [4]; in the test with HGF (gene 3082)) was inactive. Besides, the outcome in [5], in test [6], in [7], in [8], in test [9] and in test [10] was inactive. The outcome in [11] was “inactive”; in [12], “inactive”; in [13] it was “inactive”; in [15], “inactive”; with MYC, MYC (gene 4609) it was “inactive”.

Consider `C[C@]12C[C@H](O)[C@H]3[C@@H](CCC4=CC(=O)CC[C@@]43C)[C@@H]1CC[C@@H]2C(=O)CO`, for which the compound was classed as inactive (in test [1]; in test [2]; in test [3]; in [16]; in test [4]; with HGF (gene 3082)). The result in test [5], in test [6], in [7], in [8], in test [9] and in test [10] was inactive. In addition, the outcome in test [11] was “inactive”; in test [12], “inactive”; in test [13], “inactive”; in test [15], “inactive”; with MYC, MYC (gene 4609), “inactive”.

For `OB(O)O`, the compound was called inactive (in [1]; in test [2]; in [3]; in [16]; in test [4]; with HGF (gene 3082)). Besides, the compound was called inactive in [5], in test [6], in test [7], in test [8], in test [9] and in [10]. Besides, the outcome is “inactive” in [11]; “inactive” in test [12]; “inactive” in test [13]; “inactive” in test [15]; “inactive” with MYC, MYC (gene 4609).
